Targets with a hit are over-represented here; the source holds about 8,800 in all. About 0.5% of all pairs of compound and target were hits. Values without a mark were called inactive.
Assays:
Assay in all cases: log2 fold change, soluble protein after heating vs DMSO (PISA); higher = thermal stabilisation; K562 lysate, 10 uM; active = over 0.2 and 3.5 SD of the protein, either way, in both replicates (recomputed)
[1] = compound: C1=CC=C(C=C1)[C@H](COC2=CC3=C(C=C2)NC(=O)N3)NC(=O)C4=CC=CN(C4=O)CC5=CC(=C(C=C5)F)F
Outline: (§1)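 Values give the log-two fold change in thermal stability against solvent controls, from duplicates. Crude K562 extract at 1 mg/mL protein, made by dounce homogenisation in PBS pH 7.4 with 1 mM MgCl2, was treated with 10 μM compound for 30 min. After 3 min heating across 48°C-58°C, aliquots were pooled, adjusted to 0.5% NP-40 at 4°C and centrifuged at 21,000xg for 90 min. The supernatant was measured by TMTpro 16plex LC-MS/MS with channel sums equalised.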

[2] = compound: CC1=C(SC2=C1C(=N[C@H](C3=NN=C(N32)C)CC(=O)N)C4=CC=C(C=C4)Cl)C
Outline: as §1

[3] = compound: CC1=C2C(=CC=C1)N=C(N(C2=O)C3=CC=CC=C3C)CN4C=NC5=C(N=CN=C54)N
Outline: as §1

[4] = compound: Cc1sc2c(c1C)C(c1ccc(Cl)cc1)=N[C@@H](CC(=O)OC(C)(C)C)c1nnc(C)n1-2
Outline: as §1

[5] = compound: c1ccc([C@@H]2C[C@H]2NC2CCNCC2)cc1
Outline: as §1

Sequence of UniProt Q86WR0 (Q86WR0 whole entry, looked up): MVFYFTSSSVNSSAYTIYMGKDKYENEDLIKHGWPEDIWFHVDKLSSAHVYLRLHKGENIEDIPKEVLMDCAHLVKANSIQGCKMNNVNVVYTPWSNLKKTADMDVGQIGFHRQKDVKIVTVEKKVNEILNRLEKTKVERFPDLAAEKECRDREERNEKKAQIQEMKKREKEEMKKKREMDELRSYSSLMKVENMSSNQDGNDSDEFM
Sequence of UniProt O75081 (O75081 whole entry, looked up): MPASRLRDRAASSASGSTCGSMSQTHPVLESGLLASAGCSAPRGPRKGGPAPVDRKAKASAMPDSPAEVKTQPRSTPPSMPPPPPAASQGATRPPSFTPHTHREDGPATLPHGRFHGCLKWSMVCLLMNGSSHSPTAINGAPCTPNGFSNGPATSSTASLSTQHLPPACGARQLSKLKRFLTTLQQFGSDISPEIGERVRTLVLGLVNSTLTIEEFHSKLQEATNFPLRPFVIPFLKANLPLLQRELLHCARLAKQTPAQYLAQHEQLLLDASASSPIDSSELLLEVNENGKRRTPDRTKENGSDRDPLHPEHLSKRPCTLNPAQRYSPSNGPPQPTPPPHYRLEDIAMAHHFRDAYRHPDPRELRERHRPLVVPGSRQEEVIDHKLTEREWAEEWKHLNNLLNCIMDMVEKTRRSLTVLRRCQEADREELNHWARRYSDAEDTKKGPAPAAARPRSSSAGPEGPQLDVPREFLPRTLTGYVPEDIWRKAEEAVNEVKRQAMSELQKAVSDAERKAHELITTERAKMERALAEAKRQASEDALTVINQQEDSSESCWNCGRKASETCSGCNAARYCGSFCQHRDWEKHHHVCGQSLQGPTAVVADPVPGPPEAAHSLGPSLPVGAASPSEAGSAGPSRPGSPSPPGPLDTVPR
Sequence of UniProt Q9NSG2 (Q9NSG2 whole entry, looked up): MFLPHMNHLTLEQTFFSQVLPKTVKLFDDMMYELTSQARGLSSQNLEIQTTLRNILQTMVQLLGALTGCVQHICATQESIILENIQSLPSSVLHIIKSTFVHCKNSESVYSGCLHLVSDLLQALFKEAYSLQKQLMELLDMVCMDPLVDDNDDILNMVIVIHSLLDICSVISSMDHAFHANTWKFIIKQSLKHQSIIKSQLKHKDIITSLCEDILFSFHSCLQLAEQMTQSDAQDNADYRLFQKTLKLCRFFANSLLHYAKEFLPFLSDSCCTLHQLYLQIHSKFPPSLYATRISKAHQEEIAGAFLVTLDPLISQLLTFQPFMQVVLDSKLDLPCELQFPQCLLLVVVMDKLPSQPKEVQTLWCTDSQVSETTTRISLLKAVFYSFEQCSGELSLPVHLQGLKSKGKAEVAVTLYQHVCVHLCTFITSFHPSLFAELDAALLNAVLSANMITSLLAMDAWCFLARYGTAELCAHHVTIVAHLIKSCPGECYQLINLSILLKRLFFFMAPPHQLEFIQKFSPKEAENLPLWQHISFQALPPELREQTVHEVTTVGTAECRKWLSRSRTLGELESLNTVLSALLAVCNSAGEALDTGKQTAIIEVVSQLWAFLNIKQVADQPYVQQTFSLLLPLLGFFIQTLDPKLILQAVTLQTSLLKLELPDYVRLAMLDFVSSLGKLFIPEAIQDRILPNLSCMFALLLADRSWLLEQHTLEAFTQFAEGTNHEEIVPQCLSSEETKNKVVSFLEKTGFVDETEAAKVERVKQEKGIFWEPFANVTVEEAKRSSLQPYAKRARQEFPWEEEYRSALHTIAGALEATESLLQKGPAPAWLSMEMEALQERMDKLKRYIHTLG
Sequence of UniProt Q92879 (Q92879 whole entry, looked up): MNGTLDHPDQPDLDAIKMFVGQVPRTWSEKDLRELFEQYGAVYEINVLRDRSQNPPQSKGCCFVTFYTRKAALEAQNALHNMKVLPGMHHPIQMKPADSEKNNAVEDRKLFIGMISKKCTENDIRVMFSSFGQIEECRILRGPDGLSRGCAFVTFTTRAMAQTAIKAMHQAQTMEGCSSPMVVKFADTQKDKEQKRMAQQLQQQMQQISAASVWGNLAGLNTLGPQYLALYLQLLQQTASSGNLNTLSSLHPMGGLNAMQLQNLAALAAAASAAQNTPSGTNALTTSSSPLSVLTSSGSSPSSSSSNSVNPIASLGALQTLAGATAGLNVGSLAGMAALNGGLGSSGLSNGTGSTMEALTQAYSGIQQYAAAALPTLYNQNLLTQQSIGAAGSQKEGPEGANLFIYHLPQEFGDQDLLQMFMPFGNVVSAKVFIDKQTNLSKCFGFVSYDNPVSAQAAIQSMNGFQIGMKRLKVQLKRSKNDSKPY
Sequence of UniProt P45973 (P45973 whole entry, looked up): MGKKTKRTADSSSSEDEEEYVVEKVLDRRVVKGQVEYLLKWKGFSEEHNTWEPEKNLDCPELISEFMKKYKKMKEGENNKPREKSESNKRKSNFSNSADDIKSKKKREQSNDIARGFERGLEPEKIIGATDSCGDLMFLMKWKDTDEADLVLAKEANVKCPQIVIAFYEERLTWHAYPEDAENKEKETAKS
Sequence of UniProt O14965 (O14965 whole entry, looked up): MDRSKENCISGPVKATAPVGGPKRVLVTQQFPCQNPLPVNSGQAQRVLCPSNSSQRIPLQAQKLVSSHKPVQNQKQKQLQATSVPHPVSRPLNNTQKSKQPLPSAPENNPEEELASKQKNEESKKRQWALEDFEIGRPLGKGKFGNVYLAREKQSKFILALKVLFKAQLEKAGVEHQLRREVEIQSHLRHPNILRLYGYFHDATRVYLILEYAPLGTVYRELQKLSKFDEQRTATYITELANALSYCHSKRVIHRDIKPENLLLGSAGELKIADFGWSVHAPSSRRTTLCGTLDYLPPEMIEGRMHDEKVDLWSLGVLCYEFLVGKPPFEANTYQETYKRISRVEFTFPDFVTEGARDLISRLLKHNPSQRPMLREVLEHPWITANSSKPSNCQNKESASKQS
Sequence of UniProt P27824 (P27824 whole entry, looked up): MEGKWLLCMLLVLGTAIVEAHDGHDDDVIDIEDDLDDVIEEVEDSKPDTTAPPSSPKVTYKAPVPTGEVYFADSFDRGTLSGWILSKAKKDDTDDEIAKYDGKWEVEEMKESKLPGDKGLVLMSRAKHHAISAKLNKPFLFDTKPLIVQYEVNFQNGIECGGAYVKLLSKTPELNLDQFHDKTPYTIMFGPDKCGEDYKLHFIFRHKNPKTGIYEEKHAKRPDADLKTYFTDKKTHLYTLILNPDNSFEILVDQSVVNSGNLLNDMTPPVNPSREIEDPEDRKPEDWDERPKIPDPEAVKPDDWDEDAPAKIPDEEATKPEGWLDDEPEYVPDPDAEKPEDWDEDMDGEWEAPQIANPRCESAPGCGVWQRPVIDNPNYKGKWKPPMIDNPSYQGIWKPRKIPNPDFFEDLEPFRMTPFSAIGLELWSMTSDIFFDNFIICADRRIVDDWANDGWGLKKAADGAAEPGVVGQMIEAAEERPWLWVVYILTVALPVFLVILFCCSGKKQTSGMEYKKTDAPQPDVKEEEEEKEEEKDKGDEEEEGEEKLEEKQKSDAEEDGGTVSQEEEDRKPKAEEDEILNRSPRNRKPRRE
Sequence of UniProt Q14692 (Q14692 whole entry, looked up): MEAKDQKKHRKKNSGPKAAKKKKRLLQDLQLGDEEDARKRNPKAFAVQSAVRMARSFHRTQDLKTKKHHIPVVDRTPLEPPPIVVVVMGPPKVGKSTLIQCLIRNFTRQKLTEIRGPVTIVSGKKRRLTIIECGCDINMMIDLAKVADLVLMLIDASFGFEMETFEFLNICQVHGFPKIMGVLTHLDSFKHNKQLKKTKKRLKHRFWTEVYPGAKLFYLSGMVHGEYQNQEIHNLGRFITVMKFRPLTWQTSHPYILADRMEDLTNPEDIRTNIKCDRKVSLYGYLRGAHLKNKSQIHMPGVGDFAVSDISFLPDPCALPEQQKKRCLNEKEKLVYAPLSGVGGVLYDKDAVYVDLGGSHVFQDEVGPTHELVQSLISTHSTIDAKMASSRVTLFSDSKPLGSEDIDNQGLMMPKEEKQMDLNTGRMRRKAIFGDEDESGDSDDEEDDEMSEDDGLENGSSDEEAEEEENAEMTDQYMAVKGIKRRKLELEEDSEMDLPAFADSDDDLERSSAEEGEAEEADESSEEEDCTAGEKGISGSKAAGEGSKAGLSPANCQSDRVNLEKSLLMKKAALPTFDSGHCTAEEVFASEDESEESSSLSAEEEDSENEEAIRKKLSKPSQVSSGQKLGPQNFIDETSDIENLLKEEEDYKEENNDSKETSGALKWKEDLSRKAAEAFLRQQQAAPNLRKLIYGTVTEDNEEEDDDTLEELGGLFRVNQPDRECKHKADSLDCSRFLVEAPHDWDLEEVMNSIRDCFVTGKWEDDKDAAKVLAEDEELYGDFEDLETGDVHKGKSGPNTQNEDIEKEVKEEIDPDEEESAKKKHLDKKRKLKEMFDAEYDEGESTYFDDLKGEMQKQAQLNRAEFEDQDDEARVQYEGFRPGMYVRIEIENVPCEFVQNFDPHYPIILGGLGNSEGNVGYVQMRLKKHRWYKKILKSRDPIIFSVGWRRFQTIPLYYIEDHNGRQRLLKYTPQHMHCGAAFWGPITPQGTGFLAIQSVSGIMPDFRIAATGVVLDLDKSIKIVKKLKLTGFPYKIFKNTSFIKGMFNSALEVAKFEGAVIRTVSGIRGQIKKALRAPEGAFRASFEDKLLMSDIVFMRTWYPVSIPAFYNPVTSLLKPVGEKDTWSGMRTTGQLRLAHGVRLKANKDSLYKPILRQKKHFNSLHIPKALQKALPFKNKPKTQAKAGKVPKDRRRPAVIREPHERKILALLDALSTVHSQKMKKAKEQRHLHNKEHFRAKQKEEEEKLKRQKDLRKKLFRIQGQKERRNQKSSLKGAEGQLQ
Sequence of UniProt Q9H3Q1 (Q9H3Q1 whole entry, looked up): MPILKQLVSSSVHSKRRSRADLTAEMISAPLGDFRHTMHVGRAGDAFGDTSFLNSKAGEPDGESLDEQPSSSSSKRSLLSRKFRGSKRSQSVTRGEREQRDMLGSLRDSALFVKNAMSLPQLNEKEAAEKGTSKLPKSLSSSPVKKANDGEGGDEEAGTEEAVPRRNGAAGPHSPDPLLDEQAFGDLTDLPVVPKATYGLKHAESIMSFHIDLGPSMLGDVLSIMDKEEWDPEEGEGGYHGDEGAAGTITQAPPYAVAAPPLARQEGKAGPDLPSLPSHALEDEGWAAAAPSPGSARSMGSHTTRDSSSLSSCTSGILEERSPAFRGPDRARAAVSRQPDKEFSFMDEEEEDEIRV

Target	log2 fold change [1]	log2 fold change [2]	log2 fold change [3]	log2 fold change [4]	log2 fold change [5]
AURKA (UniProt O14965)	-0.053	-0.001	-0.042	-0.055	-0.157
CELF1 isoform 4 (UniProt Q92879)	0.04	-0.005	0.07	0.044	0.144
CCDC25 (UniProt Q86WR0)	0.008	0.035	0.023	-0.015	0.164
BTK isoform 2 (UniProt Q06187)	-0.049	-0.033	0.012	-0.002	-0.064
CDC42EP4 (UniProt Q9H3Q1)	0.113	-0.084	-0.098	0.004	-0.036
CHCHD1 (UniProt Q96BP2)	-0.026	0.024	-0.04	-0.091	0.627 (active)
AVEN (UniProt Q9NQS1)	0.205	0.025	0.003	0.013	-0.058
ATG7 (UniProt O95352)	0.014	0.003	0.028	-0.014	0.044
CDK2 (UniProt P24941)	0.006	0.004	-0.039	0.076	-0.028
ATM (UniProt Q13315)	-0.015	0.013	-0.037	0.038	-0.036
CDK8 (UniProt P49336)	-0.05	-0.108	0.202	0.017	-0.045
BCKDK (UniProt O14874)	-0.036	-0.007	-0.037	0.016	0.012
BMS1 (UniProt Q14692)	0.047	-0.036	0.027	0.013	-0.029
ATR (UniProt Q13535)	-0.061	-0.036	-0.04	0.003	-0.095
CDK9 isoform 2 (UniProt P50750)	-0.001	-0.043	-0.015	-0.008	-0.114
CBFA2T3 (UniProt O75081)	-0.029	-0.01	0.058	0.009	0.019
CHAF1A (UniProt Q13111)	-0.099	0.136	0.041	0.017	0.022
CAMK1 (UniProt Q14012)	0.096	0.014	-0.007	0.026	-0.047
CBX5 (UniProt P45973)	0.04	-0.002	-0.038	0.031	-0.135
CAPN15 (UniProt O75808)	-0.047	0.063	-0.017	-0.011	0.056
BRD2 isoform 2 (UniProt P25440)	0.024	1.06 (active)	0.081	0.644 (active)	0.071
CDK17 isoform 2 (UniProt Q00537)	0.072	0.099	0.109	0.072	-0.146
C1orf112 (UniProt Q9NSG2)	0.066	-0.011	-0.007	0.066	-0.345
BRD3 (UniProt Q15059)	0.027	0.631 (active)	0.112	0.5 (active)	-0.167
CANX isoform 2 (UniProt P27824)	0.05	-0.022	-0.005	-0.027	-0.046

From the supplement of paper PMC10849652
